CHT PAM: CHT positive allosteric modulators, primary screen, cell-based, membrane potential dye, choline EC20; High affinity choline transporter 1 (Homo sapiens), Q9GZV3; CHT-expressing cells; active compounds read high; LV-AA mutant CHT in HEK293 cells; B-score at 10 µM; 310,000 tested, 0.49% active; AID 488977, 2010;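 active = initial fluorescence not abnormally high and integrated response B-score, plate-corrected, over 3 SD above library mean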
Target sequence (Q9GZV3 whole entry, looked up): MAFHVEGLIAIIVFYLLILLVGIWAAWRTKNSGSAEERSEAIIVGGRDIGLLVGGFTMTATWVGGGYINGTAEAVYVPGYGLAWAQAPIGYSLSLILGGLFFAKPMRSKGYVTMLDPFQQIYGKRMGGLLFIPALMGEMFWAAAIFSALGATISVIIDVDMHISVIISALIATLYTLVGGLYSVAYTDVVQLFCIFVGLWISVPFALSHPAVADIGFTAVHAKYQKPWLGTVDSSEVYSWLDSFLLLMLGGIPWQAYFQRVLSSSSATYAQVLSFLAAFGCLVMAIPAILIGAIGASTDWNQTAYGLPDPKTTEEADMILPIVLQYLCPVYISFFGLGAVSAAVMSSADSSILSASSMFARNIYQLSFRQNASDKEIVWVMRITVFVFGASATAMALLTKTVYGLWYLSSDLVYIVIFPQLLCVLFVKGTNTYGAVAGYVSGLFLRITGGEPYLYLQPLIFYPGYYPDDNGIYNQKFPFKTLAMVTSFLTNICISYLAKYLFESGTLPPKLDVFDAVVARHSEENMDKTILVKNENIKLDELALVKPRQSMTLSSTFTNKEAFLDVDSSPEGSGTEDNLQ
HIF activator: HIF pathway transcriptional activators, primary screen, cell-based, U2OS HRE-luciferase, luminescence; U2OS HRE-luciferase reporter; normalized: DMSO 0%, desferrioxamine 100%; activation, % at 7.5 µM (by protocol); 300,000 tested, 0.32% active;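 active = mean activation of at least 10% of the iron chelator positive control signal, with at least half of replicates also reaching 10%; inconclusive = mean and replicate majority disagree about reaching 10%; inactive = mean and most replicates under 10%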
VLA-4 inh: inhibition in human VLA-4 binding assay, primary screen, VLA-4 allosteric modulator project, MLPCN library, flow cytometry, VLA-4 expressing cells. Integrin alpha-4 (Homo sapiens), P13612. ligand binding flow cytometry. inhibition, % (about 7 µM as worked out from the volumes in the protocol). 330,000 tested, 0.2% active; in the data active = inhibition above about 50%
AI-2 QS mod: Vibrio harveyi AI-2 quorum sensing modulators, primary screen, JMH597 strain, luminescence/OD600 ratio; Vibrio harveyi JMH597 AI-2 luminescence/OD600 ratio, 9 h; active compounds read low; strain lacks LuxN and CqsS sensors; 0 = neutral-control median; activity change, % at 7.5 µM; 300,000 tested, 0.4% active; AID 2094, 2009; in the data active = activity change below about -75%, passing the limit was not always enough; inconclusive = no clear call, values can overlap the other calls;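 also: luminescence divided by OD600 gain over 9 h not by final OD600 alone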
CHT block: inhibitors of human choline transporter CHT; CHT-expressing cells, membrane potential dye, choline response; active compounds read low; B-score at 10 µM; 310,000 tested, 0.86% active; AID 488975, 2010;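 active = B-score over 3 SD under the library average, and starting fluorescence ratio not unusually high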;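 also: choline stimulus applied at its EC90 after an EC20 pre-addition; B-score computed on integrated fluorescence ratio after choline addition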
Platelet DG rel: inhibitors of platelet dense granule secretion, primary screen, cell-based, MLPCN, human platelets; human platelet-rich plasma, SFLLRN dense granule ATP release, luminescence; inhibition, %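 (compounds screened at 7.5 µM in platelet-rich plasma)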; 300,000 tested, 0.22% active;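 active = mean replicate score, as percent of positive control, at or above 50; inconclusive = mean below 50 but at least one replicate at or above 50; inactive = mean and every replicate below 50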
JMH597 growth: Vibrio harveyi growth inhibition, confirmation, counter-screen for AI-2 quorum sensing project, JMH597 strain, OD600 absorbance; shares compounds with AI-2 QS mod; 9 h; lacks LuxN and CqsS sensors; growth inhibition, % at 7.5 µM; 750 tested, 1% active; AID 2726, 2010;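 active = every replicate shows growth inhibition above 50%; inconclusive = at least half, but not all, replicates pass that cutoff; inactive = fewer than half of replicates pass it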
BB721 lum counter: luminescence inhibition in constitutive-on V. harveyi, confirmation, counter-screen for LuxS inhibitor project, strain BB721, luminescence readout; shares compounds with AI-2 QS mod; Vibrio harveyi BB721 luminescence, 9 h; inhibition, % at 7.5 µM; 750 tested, 95% active;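 active = inhibition above about 80% in every replicate, not just on average, limit read from the data; inconclusive = at least half of replicates past the limit, but not all; inactive = fewer than half of replicates past the limit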
BB721 growth: growth inhibition of V. harveyi BB721, confirmation, cytotoxicity control for AI-2 quorum sensing inhibitors, strain BB721, absorbance OD600; shares compounds with AI-2 QS mod; Vibrio harveyi BB721 growth, 9 h; growth inhibition, % at 7.5 µM; 750 tested, 3% active; AID 2728, 2010;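 active = every replicate shows growth inhibition above 50%; inconclusive = at least half but not all replicates above 50% inhibition; inactive = under half of replicates above 50% inhibition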
AI-2 QS JMH597: Vibrio harveyi AI-2 signaling luminescence modulation – JMH597 strain, confirmation; shares compounds with AI-2 QS mod; AID 2736, 2010; inhibition, % at 7.5 µM; Vibrio harveyi JMH597 AI-2 quorum sensing luminescence, 9 h; luxN and CqsS knockout, AI-2 only; 750 tested, 97% active;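 active = every replicate shows more than 75% inhibition of signal versus neutral control wells; inconclusive = half to three quarters of replicates exceed 75% inhibition; inactive = fewer than half of replicates exceed 75% inhibition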
Hits are given with their value; i = inactive; ? = inconclusive; nt = not tested or not shown. Most compounds without a hit are left out; they make up all but 2.2% or so of the library.

SMILES	CHT PAM	HIF activator	VLA-4 inh	AI-2 QS mod	CHT block	Platelet DG rel	JMH597 growth	BB721 lum counter	BB721 growth	AI-2 QS JMH597
Cc1nnc(NC(=O)Cn2nc(C)c3ccccc3c2=O)s1	i	i	i	-90	i	i	i	98	i	99
COc1ccc(NC(=O)c2cc3cccc(OC)c3oc2=Nc2ccc(C(=O)O)cc2)cc1OC	nt	i	nt	i	nt	i	nt	nt	nt	nt
O=C(/C=C/c1cccs1)NCc1ccccc1	i	i	i	-90	i	i	i	97	i	97
Cc1cccn2cc(COc3ccc(-c4ccccc4)cc3)nc12	nt	i	nt	i	nt	i	nt	nt	nt	nt
Cc1ccc(NC(=O)CCCC2CCCCC2)c(O)c1	i	i	i	-91	i	i	i	97	i	98
Cc1ccc(O)c(CNc2cnc3ccccc3c2)c1	i	i	i	-97	i	i	i	99	i	99
Cc1ccc(C(=O)OCC(=O)c2c[nH]c3ccccc23)cc1	i	i	i	-79	i	i	i	77	i	86
O=C(c1cc2cc(Cl)ccc2[nH]1)N1CCN(C(=O)c2ccco2)CC1	i	i	i	-94	i	i	i	97	i	98
CC(C)[C@H](NS(=O)(=O)c1ccccc1)C(=O)Nc1ccccc1N1CCOCC1	nt	nt	i	nt	nt	nt	nt	nt	nt	nt
C/C(=N\OCC(=O)OC(C)C(=O)Nc1ccc(C(N)=O)cc1)c1ccc2c(c1)OCO2 (centres undefined)	i	i	i	i	i	i	nt	nt	nt	nt
O=c1[nH]c(=O)n(Cc2ccc(Oc3ccccc3)cc2)cc1Br	i	i	i	-86	i	i	i	93	i	95
CC1(C)CC(=O)C(N=Nc2ccc(Cl)cc2)=C(O)C1	i	i	i	i	i	i	nt	nt	nt	nt
CC(OC(=O)CCN1C(=O)C2CC=CCC2C1=O)C(=O)Nc1cccc(Cl)c1 (centres undefined)	i	i	i	i	i	i	nt	nt	nt	nt
CCCN(CCC)CCCNC(=O)c1cc2c(=O)[nH]c3ccccc3c2s1	i	i	i	i	i	i	nt	nt	nt	nt
CN(C)S(=O)(=O)c1ccc(NC(=S)NC(=O)Cc2ccccc2)cc1	i	i	i	-86	i	i	i	i	i	i
CCS(=O)(=O)N1CCC(NC(=O)C(Cc2cccc(OC)c2OC)NC(C)=O)CC1 (centres undefined)	nt	i	nt	i	nt	i	nt	nt	nt	nt
O=C(CCNC(=O)c1ccc(Br)cc1)NNC(=O)c1ccccc1	nt	nt	i	nt	nt	nt	nt	nt	nt	nt
Cc1ccc(OCC(=O)O/N=C(\N)c2cccnc2)cc1	i	i	i	-84	i	i	i	92	i	95
CCCc1nnc(NC(=O)CCN2C(=O)c3ccccc3C2=O)s1	i	i	i	-87	i	i	i	94	i	96
Cc1cc(NCCN2CCOCC2)n2nc(C)c(-c3ccccc3)c2n1	i	i	i	i	i	i	nt	nt	nt	nt
O=C(CN1C(=O)c2ccccc2C1=O)Nc1ccc(-c2nc3ccccc3o2)cc1	i	i	i	-92	i	i	i	87	i	93
COc1ccc(NC(=O)CSCC(=O)N(C)CC(=O)Nc2ccc(Cl)c(C(F)(F)F)c2)cc1	i	i	i	-80	i	i	i	89	i	91
O=C(Cc1ccc(Cl)cc1)N/N=C/c1ccncc1	i	i	i	-81	i	i	i	92	i	92
Oc1ccc(/C=N/Nc2ccc(C(F)(F)F)cn2)cc1	i	i	i	i	i	i	nt	nt	nt	nt
Cc1ccc(NC(=O)Cn2nnc3ccccc3c2=O)cc1	i	i	i	-84	i	i	i	97	i	98
SMILES	CHT PAM	HIF activator	VLA-4 inh	AI-2 QS mod	CHT block	Platelet DG rel	JMH597 growth	BB721 lum counter	BB721 growth	AI-2 QS JMH597
CC(NC(=O)c1cc2ccccc2oc1=O)c1ccccc1 (centres undefined)	i	i	i	i	i	i	nt	nt	nt	nt
Clc1ccc(OCCSCc2nc3ccccc3[nH]2)cc1	i	i	i	i	i	i	nt	nt	nt	nt
Cc1cccc(NC(=O)NCc2ccc3c(c2)OCO3)c1	i	i	i	-87	i	i	i	96	i	96
Clc1cccc(Cl)c1C[n+]1cccc2ccccc21	i	nt	i	i	i	nt	nt	nt	nt	nt
O=C(NCc1ccc(Cl)cc1)Nc1ccc(F)cc1	i	i	i	?	i	i	i	96	i	96
O=C(COC(=O)c1cc(S(=O)(=O)Nc2ccccc2Cl)ccc1O)Nc1ccc(F)c(F)c1F	nt	nt	i	nt	nt	nt	nt	nt	nt	nt
c1ccc2c(-c3nnc(SCc4cn5ccccc5n4)o3)c[nH]c2c1	i	i	i	i	i	i	nt	nt	nt	nt
COC(=O)c1ccc(OC)c(Cn2c(=O)n(C)c(=O)c3sccc32)c1	i	i	i	i	i	i	nt	nt	nt	nt
COc1ccc(NC(=O)C2CC(=O)N(CCc3ccc(F)cc3)C2)c(OC)c1 (centres undefined)	i	i	i	i	i	i	nt	nt	nt	nt
CN(c1ccccc1)S(=O)(=O)c1cccc(NC(=O)Cn2cnc3ccccc3c2=O)c1	i	i	i	-93	i	i	i	99	88	99
O=C(/C=C/c1ccc(F)cc1)NCc1cccs1	i	i	i	-90	i	i	i	95	i	96
CC(C)c1nnc(NC(=O)CCN2C(=O)c3ccccc3C2=O)s1	i	i	i	-83	i	i	i	95	i	96
COC(=O)c1cccc(NC(=O)C(C)N2C(=O)c3ccccc3C2=O)c1 (centres undefined)	i	i	i	-86	i	i	i	95	i	97
O=C(COc1ccccc1)Nc1ccc(S(=O)(=O)N2CCCCCC2)cc1	i	i	i	?	i	i	nt	nt	nt	nt
Cc1cc(C)nc(N/N=C/c2cc3c(cc2[N+](=O)[O-])OCO3)n1	i	i	i	i	i	i	nt	nt	nt	nt
Cc1cc(=O)oc2cc(NC(=O)CN3C(=O)NC(C)(c4ccccc4)C3=O)ccc12 (centres undefined)	i	i	i	-84	i	i	i	86	i	91
CCCc1cc(=O)oc2cc(OCC(=O)NCCCN3CCCC3=O)ccc12	i	i	i	i	i	i	nt	nt	nt	nt
